The full list was thinned out, with the strongest signals kept by preference.
Experiments:
Assay in all cases: glycan array binding signal (z-score within array); higher = stronger binding
Settings in all cases: glycan notation: IUPAC condensed, linker removed
[1] = target: Fuc(a1-2)Gal(b1-3)GlcNAc(b1-3)[Neu5Ac(a2-6)Gal(b1-4)GlcNAc(b1-6)]Gal(b1-4)Glc
How it was run: (§1)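 Glycan array data came from 3228 arrays in the Consortium for Functional Glycomics database, and only arrays with an available protein sequence were kept. Glycan names were put into IUPAC-condensed notation, and columns mapping to the same glycan were averaged. The binding signal is a within-array Z-score, averaged across arrays of one protein sequence run at different concentrations or buffers and across linkers. A negative Z-score can be read as non-binding.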

[2] = target: Fuc(a1-2)Gal(b1-3)[Fuc(a1-4)]GlcNAc
How it was run: as §1

[3] = target: Fuc(a1-2)Gal(b1-4)GlcNAc(b1-6)GalNAc
How it was run: as §1

[4] = target: Fuc(a1-2)Gal(b1-4)GlcNAc6S
How it was run: as §1

[5] = target: Fuc(a1-2)[Gal(a1-3)]Gal(b1-3)GalNAc(b1-3)Gal(a1-4)Gal(b1-4)Glc
How it was run: as §1

[6] = target: Fuc(a1-2)[Gal(a1-3)]Gal(b1-4)Glc
How it was run: as §1

[7] = target: Fuc(a1-2)[Gal(a1-3)]Gal(b1-4)GlcNAc(b1-6)GalNAc
How it was run: as §1

[8] = target: Fuc(a1-2)[GalNAc(a1-3)]Gal(b1-3)GalNAc(a1-3)[Fuc(a1-2)]Gal(b1-4)GlcNAc
How it was run: as §1

[9] = target: Fuc(a1-2)[GalNAc(a1-3)]Gal(b1-4)[Fuc(a1-3)]GlcNAc(b1-3)GalNAc
How it was run: as §1

[10] = target: Fuc(a1-3)[Gal(b1-4)]GlcNAc6S
How it was run: as §1

[11] = target: Gal(a1-3)Gal(b1-4)[Fuc(a1-3)]GlcNAc(b1-2)Man(a1-3)[Gal(a1-3)Gal(b1-4)[Fuc(a1-3)]GlcNAc(b1-2)Man(a1-6)]Man(b1-4)GlcNAc(b1-4)GlcNAc
How it was run: as §1

[12] = target: Gal(a1-4)Gal(b1-3)GlcNAc(b1-2)Man(a1-3)[Gal(a1-4)Gal(b1-3)GlcNAc(b1-2)Man(a1-6)]Man(b1-4)GlcNAc(b1-4)GlcNAc
How it was run: as §1

[13] = target: Gal(a1-4)Gal(b1-4)GlcNAc(b1-2)Man(a1-3)[Gal(a1-4)Gal(b1-4)GlcNAc(b1-2)Man(a1-6)]Man(b1-4)GlcNAc(b1-4)GlcNAc
How it was run: as §1

[14] = target: Gal(a1-4)Gal(b1-4)GlcNAc(b1-3)Gal(b1-4)Glc
How it was run: as §1

[15] = target: Gal(b1-3)Gal(b1-4)GlcNAc
How it was run: as §1

[16] = target: Gal(b1-3)GalNAc
How it was run: as §1

[17] = target: Gal(b1-3)GalNAc(a1-3)[Fuc(a1-2)]Gal(b1-4)Glc
How it was run: as §1

[18] = target: Gal(b1-3)GalNAc(a1-3)[Fuc(a1-2)]Gal(b1-4)GlcNAc
How it was run: as §1

[19] = target: Gal(b1-3)GalNAc(b1-3)Gal
How it was run: as §1

[20] = target: Gal(b1-3)GalNAc(b1-3)Gal(a1-4)Gal(b1-4)Glc
How it was run: as §1

[21] = target: Gal(b1-3)GalNAc(b1-4)Gal(b1-4)Glc
How it was run: as §1

[22] = target: Gal(b1-3)GalNAc(b1-4)[Neu5Ac(a2-3)]Gal(b1-4)Glc
How it was run: as §1

[23] = target: Gal(b1-3)GlcNAc(b1-3)Gal(b1-4)GlcNAc(b1-3)Gal(b1-4)GlcNAc(b1-2)[Gal(b1-3)GlcNAc(b1-3)Gal(b1-4)GlcNAc(b1-3)Gal(b1-4)GlcNAc(b1-6)]Man(a1-6)[Gal(b1-3)GlcNAc(b1-3)Gal(b1-4)GlcNAc(b1-3)Gal(b1-4)GlcNAc(b1-2)Man(a1-3)]Man(b1-4)GlcNAc(b1-4)[Fuc(a1-6)]GlcNAc
How it was run: as §1

[24] = target: Gal(b1-3)[Fuc(a1-4)]GlcNAc(b1-3)Gal(b1-4)[Fuc(a1-3)]GlcNAc
How it was run: as §1

[25] = target: Gal(b1-3)[Neu5Ac(a2-6)]GalNAc
How it was run: as §1

[26] = target: Gal(b1-4)GlcNAc(b1-2)Man(a1-3)[Gal(b1-4)GlcNAc(b1-2)Man(a1-6)][Gal(b1-4)GlcNAc(b1-4)]Man(b1-4)GlcNAc(b1-4)[Fuc(a1-6)]GlcNAc
How it was run: as §1

[27] = target: Gal(b1-4)GlcNAc(b1-2)[Gal(b1-4)GlcNAc(b1-6)]Man(a1-6)[GlcNAc(b1-4)][Gal(b1-4)GlcNAc(b1-2)[Gal(b1-4)GlcNAc(b1-4)]Man(a1-3)]Man(b1-4)GlcNAc(b1-4)[Fuc(a1-6)]GlcNAc
How it was run: as §1

[28] = target: Gal(b1-4)GlcNAc(b1-3)Gal(b1-4)Glc
How it was run: as §1

[29] = target: Gal(b1-4)GlcNAc(b1-6)[Gal(b1-3)]GalNAc
How it was run: as §1

[30] = target: Gal(b1-4)GlcNAc(b1-6)[Gal(b1-4)GlcNAc(b1-3)]GalNAc
How it was run: as §1

B1: Epa10 (protein)
chain: MNEKIFRYLTLLFLFELARSLPVEDKLNIKKVFEKRAVDFTPFAHYPRPEGCSSPPNSVSVGLHMNLYNYPYLYVKPSTKGMFTNDTNSDADGETDGDSAGGIEGRAGQCWNPEYQDPNFPRFGYKQYGEFGASDNVNGDISWDHNEFTEGCKPVLAALPPGYNYPDEITFSNFTMVLSGYFKPKTSGVYKFELKADDFILFNFGAKNAFECCNREESIDNFGPYVAYAMWPNQADQELEVYLFEDSYYPLRLFYNNRDYHSKFKIGFYPPGQTTITFDFDGYLFMLDDTGNECRDSIRYRTVCDDKVVDDTTYSTRYSTSMVPGGGSDVITIYYIRMKCEEEDCLGQWDPINNVCYSPDDCADDGGYWNGQMCDQSCKLEGGIVNPDTGDCDKSCIESGGFLDENGNCDTTCRDDGGMLVEGQCDYQCKEAGGILVGDHCDTTCVDSGGKLNEDGTCDHSCRDQGGQLDENGECDTSCKDSGGMLIEGECDTSCKDEGGQLDDNNECINHCKDQGGIIDENGNCDTSCKDSGGKLDESGACDTSCRDDGGIIDENGNCNTTCRDDGGIIVGDHCDTSCRDAGGILIEDHCDTTCRDSGGKLNEDGTCDHSCRDQGGQLDENGKCDYSCKNGGGKLDEDGNCDMSCKENGGKLDENGDCDLSCKEDGGKLDGNGDCDYSCKEEGGVIDESGNCNTTCKDSGGQIIDGECNYGCIEVGGVVIDGECDTSCIDSGGILDGDGNCDRSCIESGGVLEDGACNTTCRDSGGQLNVDGTCDTSCRDDGGMLVEGQCDYQCKEAGGILEDGECVFPPTSSSTSETSSTTDQSSLQSDDSSMESSSTPMDSSTIESSSSEIITSESESESVPIASSSSEVMTSESESESIPILTSSSEIPIASSSSEIPVASSSSEIIIPESESESVPVASSSSEIPIASSSSEIPVASSSSEIPVASSSSEIIIPESESESIPIESTSSEAVSSRSESDSSYPTPTPTTTTITTWPNPIQPTTSNSSPIVSSSTETPGIAESSSRISDLESSRRTSILGDDRTRTRTTITSTITEDGQIITITTTVTGFVPEPTGETEGNGSDDENPENPIENNTDENEFLDPEFTDDIPDDPAGPEDNGNGPVNPEQGNDNDPVNLEDSGNNGAVNPEQAPVNDEDNGGNDPVNPEQDNNNGPANPGQDSTNGSGNSDQIDNNPPTPEENAGDGNSNGNDPADPSRRTSILGDERTRASPGGTSQPTGANGNVNGNSPGANVNGGGTGNSNNNNNNNNNNNNGNAPNGGDGSNGDANQGPSRRTSLLGDERTRAGQAAPTGGSSPDNGIAGDTSNNGGAIVSQQVDDGGAGSPRRTSILGDVRSRTTLNGEVLNFEGSGVRRAVAGNLALPLMMVGLVFNL
glycan array binding signal (z-score) [1]: -0.195 | glycan array binding signal (z-score) [2]: -0.222 | glycan array binding signal (z-score) [3]: -0.172 | glycan array binding signal (z-score) [4]: -0.198 | glycan array binding signal (z-score) [5]: -0.256 | glycan array binding signal (z-score) [6]: -0.272 | glycan array binding signal (z-score) [7]: -0.16 | glycan array binding signal (z-score) [8]: -0.215 | glycan array binding signal (z-score) [9]: -0.113 | glycan array binding signal (z-score) [10]: -0.223 | glycan array binding signal (z-score) [11]: 0.134 | glycan array binding signal (z-score) [12]: 3.35 | glycan array binding signal (z-score) [13]: 1.46 | glycan array binding signal (z-score) [14]: 1.2 | glycan array binding signal (z-score) [15]: 4.92 | glycan array binding signal (z-score) [16]: 3.84 | glycan array binding signal (z-score) [17]: 3.03 | glycan array binding signal (z-score) [18]: 3.87 | glycan array binding signal (z-score) [19]: 6.03 | glycan array binding signal (z-score) [20]: 4.11 | glycan array binding signal (z-score) [21]: 17 | glycan array binding signal (z-score) [22]: 4.18 | glycan array binding signal (z-score) [23]: 0.117 | glycan array binding signal (z-score) [24]: -0.254 | glycan array binding signal (z-score) [25]: 3.73 | glycan array binding signal (z-score) [26]: -0.267 | glycan array binding signal (z-score) [27]: 0.014 | glycan array binding signal (z-score) [28]: -0.234 | glycan array binding signal (z-score) [29]: 2.59 | glycan array binding signal (z-score) [30]: 0.208

Reference: the supplement of paper PMC8728848
